# Bioassay records: PubChem, several laboratories
# PrP 5UTR inh = suppresses PrP 5' UTR mRNA reporter expression; inhibition, % (test concentration not listed); 0.35% of 340,000 active; cell-based PrP 5' UTR mRNA reporter, plate reader; in the data active means inhibition above about 52%; further: 0 = median of the neutral control wells
# MazEF act = MazEF (E. coli) toxin RNase activation. AID 504720. activation, % at 20 µM. FAM/BHQ RNA-DNA oligo cleavage fluorescence, 5 h. 0.32% of 350,000 active; in the data active means activation above about 50%
# Target sequence (P0AE70 whole entry, looked up): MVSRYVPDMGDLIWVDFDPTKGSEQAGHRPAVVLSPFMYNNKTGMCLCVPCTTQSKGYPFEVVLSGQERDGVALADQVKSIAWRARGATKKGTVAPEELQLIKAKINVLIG
# PfHsp40 yeast = restores yeast growth despite PfHsp40 toxicity | S. cerevisiae expressing PfHsp40, growth rescue, ATP luminescence | growth rescue, % at 12.5 µM | 0.68% of 340,000 active | AID 504582; in the data active means growth rescue above about 28%, passing the limit was not always enough; inconclusive means no clear call, values can overlap the other calls;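 further: yeast W303a lacking pdr1 and pdr3 grown in galactose medium; growth measured after three days at 30 °C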
# PriA SSB inh = blocks PriA binding to SSB C-terminal tail; AlphaScreen SSBct-PriA binding, biotinylated peptide; inhibition, % at 33 µM; 0.6% of 430,000 active; in the data active means inhibition mostly above about 37%, no sharp cut-off; inactive means mostly below about 20%;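 further: plate controls were negative control peptide for no effect and reference peptide for full effect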
# PrPC surface inh = cell surface PrPC inhibition, primary TR-FRET screen; TR-FRET read-out; inhibition, % at 13.8 µM; 0.43% of 370,000 active; in the data active means inhibition above about 24%; further: 0% = median of the test wells and 100% = reference compound wells
# * = called active by the depositor; ? = inconclusive; nt = no result given; + = active, no number; ! = not confirmed by another sample. This is a sample that favours compounds with a hit; in the whole collection about 1.8% have one here.
SMILES,PrP 5UTR inh,MazEF act,PfHsp40 yeast,PriA SSB inh,PrPC surface inh
COc1ccc(-c2nc3c(s2)CN(S(C)(=O)=O)CC3)cc1OC,-32.0,-0.2,0.8,16.7,-14.1
O=C(CCOc1ccccc1)Nc1ccccc1[N+](=O)[O-],-30.8,-2.9,-0.1,18.3,-15.6
COc1ccc(F)cc1S(=O)(=O)Nc1cccc(-c2ccc(=O)n(C)n2)c1,nt,nt,nt,-10.0,nt
O=C(Nc1cccc(Cl)c1)N1CCc2ccccc2C1,-51.8,-0.6,44.1*,-28.1,-5.3
CCCc1cc(Nc2ccc(NC(C)=O)cc2)n2ncc(-c3ccccc3)c2n1,nt,nt,nt,14.0,nt
O=[N+]([O-])c1ccccc1N1CCN(c2ccc([N+](=O)[O-])c3cccnc23)CC1,nt,nt,nt,75.4*,nt
CCOC(=O)c1cccc2c1-c1ccccc1/C2=N/O,-14.9,-0.5,232.6*,nt,-0.4
Cc1ccc(-c2nc(Nc3cccc(O)c3)c3ccccc3n2)cc1,-13.3,14.7,30.1*,-6.0,1.8
O=c1cc(CN2CCN(c3ccccc3F)CC2)c2c(ccc3ccccc32)o1,nt,nt,nt,nt,1.4
O=[N+]([O-])c1ccc(N2CCNCC2)cc1N1CCCC1,nt,nt,nt,62.3*,nt
CCCN1CCCc2cc(CCNC(=O)Cc3ccc(F)cc3)ccc21,nt,nt,nt,73.0*,nt
Cc1ccc(CNC(=O)c2c(-c3ccccc3Cl)noc2C)cc1,13.1,6.6,0.1,6.2,-3.8
COc1ccc(C2C3=C(Nc4ncnn42)c2ccccc2CCC3)cc1 (stereo not given),-3.9,2.8,-1.0,1.0,6.5
CCc1nnc(NC(=O)c2ccccn2)s1,nt,nt,nt,104.5*,nt
CC1=CC(=NNc2ccccc2[N+](=O)[O-])CC(C)(C)C1,nt,nt,nt,116.7*,nt
COc1ccc(NCc2nc3ccccc3n2CCOc2ccc(C)cc2)cc1,-52.6,-5.3,75.1*,6.1,13.0
O=C(C[n+]1cccc(Br)c1)c1ccc(-c2ccccc2)cc1,-11.0,15.5,54.3*,-1.3,-2.5
CCOc1ccc(-n2c(O)c(/C=N/NC(=O)C3COc4ccccc4O3)c3ccccc3c2=O)cc1 (stereo not given),-28.0,-3.0,302.7*,nt,3.0
CC(=O)NCCc1ccc(C(=O)COC(=O)c2ccc(C)s2)cc1,nt,2.6,nt,nt,-3.0
Cn1c(COc2ccc3ccccc3c2)nnc1SCC(=O)OC1CCCCC1,-12.9,-16.3,49.0*,-8.8,3.7
Cc1cc(C)c2c(n1)sc1c(Cl)ncnc12,nt,nt,nt,-11.0,nt
COc1ccc(-c2noc(CCC(=O)O)n2)cc1,-48.3,6.9,1.0,-11.1,-4.8
COc1ccccc1NC(=O)CSc1ccc(-c2ccccn2)nn1,-17.2,9.6,-1.5,88.6*!,8.8
COC(=O)NCC(c1ccc2c(c1)OCO2)N1CCN(c2ccc(OC)cc2)CC1 (stereo not given),-2.0,-0.4,-0.6,15.4,5.1
COc1ccc(OC)c2sc(N(CCCN3CCOCC3)C(=O)c3ccccc3SC)nc12,nt,nt,nt,28.0*,nt
SMILES,PrP 5UTR inh,MazEF act,PfHsp40 yeast,PriA SSB inh,PrPC surface inh
CCc1nnc(NC(=O)CSc2sc3c(O)cc(=O)[nH]c3c2C#N)s1,-6.1,8.7,-0.3,-2.3,20.8
CC(=O)N1C(=O)C(=C2C=C(C)OC(C)=C2)c2ccccc21,-3.9,+,-1.4,-6.4,-3.0
NC(=NOCc1ccc([N+](=O)[O-])cc1)c1ccncc1,nt,nt,nt,1.9,nt
CS(=O)(=O)Nc1cccc(C2=NN(C(=O)c3ccco3)C(c3ccccc3F)C2)c1 (stereo not given),nt,nt,nt,58.0*,nt
Cc1ccc2cc(C(c3nnnn3Cc3ccccc3)N3CCc4ccccc43)c(=O)[nH]c2c1C (stereo not given),-11.5,-16.1,0.4,12.1,26.0*
Cc1cccc(Nc2nc(N)c([N+](=O)[O-])c(N3CCN(C)CC3)n2)c1,-5.0,-4.4,-0.6,12.0,-14.1
CCCOc1ccc(C(=O)C(c2ccccc2)N2CCOCC2)cc1 (stereo not given),-21.9,-3.4,0.7,-20.2,4.0
Cc1ccc(NC(=O)c2c(C)noc2C)cc1,3.0,8.5,0.0,-11.5,5.3
NC(=O)CSc1cccc2cccnc12,nt,nt,nt,64.5*,nt
COc1ccc(N=Cc2c(O)n(-c3cccc(C)n3)c(=O)c3ccccc23)c(OC)c1,-5.5,277.5*,-2.0,-10.4,0.3
CS(=O)(=O)/C(C#N)=C/c1cccn1S(=O)(=O)c1ccccc1,-6.9,5.1,-0.9,7.2,-4.9
N#Cc1ccc(Cl)cc1NC(=O)COC(=O)c1ccc(S(=O)(=O)N2CCCC2)cc1,-13.3,25.8,-0.8,-21.8,-1.1
N#Cc1nc(-c2ccco2)oc1N1CCc2ccccc2C1,-9.7,-0.2,1.3,43.2*,0.9
Clc1ccc(Cn2cc3c(-c4ccccc4)nnc-3c3ccccc32)cc1,nt,nt,nt,-6.0,nt
Nc1[nH]c(C(=O)c2ccccc2)c(-c2ccc(Br)cc2)c1C(=O)NC1CCCCC1,nt,nt,nt,nt,-0.2
Cc1c(NC(=O)c2cc(Br)ccc2Cl)cccc1-n1cnnn1,nt,0.3,-0.9,-0.7,1.4
CCOC(=O)[C@H]1[C@H]2COc3ccccc3[C@@H]2N2C(=O)CN(Cc3ccc(C)cc3)C(=O)[C@@]12C,2.2,542.4*,1.8,-5.0,6.9
Cc1ccccc1CN(C)CCS(=O)(=O)c1cc(Cl)ccc1Cl,-34.1,-1.7,60.7*,-12.3,6.7
COc1cccc(Nc2nc(-c3ccccc3)nc3ccccc23)c1,11.1,0.5,38.0*,-53.3,5.5
c1cnc2c(OCc3cn4cccnc4n3)cccc2c1,-24.1,-4.6,0.2,43.2*,-6.7
Cn1c(-c2ccsc2)c(-c2cccs2)c2cc(Br)ccc21,-19.9,-5.8,0.6,-3.7,-5.2
Cc1nc(SCC(=O)N(CC(C)C)C2CCS(=O)(=O)C2)c(C#N)c(C)c1C (stereo not given),-35.4,-5.5,0.1,1.6,4.7
COc1ccc(NC(=O)c2ccc(NCCN3C(=O)CCC3=O)c([N+](=O)[O-])c2)cc1,3.9,6.6,1.2,-20.0,-31.5
O=[N+]([O-])c1cc2oc3c(c2c(C=NCc2ccccc2)c1O)CCCC3,-11.1,-3.6,230.4*,3.9,-13.9
CCCC(C)C(=O)Nc1nc(C)c(-c2csc(Nc3cc(OC)ccc3OC)n2)s1 (stereo not given),1.8,-12.5,-0.4,46.7*,-0.9
SMILES,PrP 5UTR inh,MazEF act,PfHsp40 yeast,PriA SSB inh,PrPC surface inh
C[C@H](NC(=O)c1ccccc1)C(=O)Nc1nc(-c2ccccn2)cs1,1.2,-20.9,-1.3,61.9*,-2.8
CCOc1cc2c(cc1/C=C/c1noc(C)c1[N+](=O)[O-])OC(C)C2 (stereo not given),-3.9,370.5*,0.0,-8.1,7.0
COCCNS(=O)(=O)c1ccc(-c2ccc(C)cc2)cc1,nt,8.1,-0.1,-17.0,2.6
CCCOc1ccc(S(=O)(=O)n2cc(F)c(=O)[nH]c2=O)cc1,-27.6,-5.3,161.7*,7.0,-3.6
COc1cc2c3nnc(-c4ccc(F)cc4)c-3cn(Cc3ccc(F)cc3)c2cc1OC,-7.2,117.9*,-0.4,-12.1,12.7
COc1ccc(-c2cc(-c3ccccc3)nc(Cl)n2)cc1OC,-4.0,-9.5,-0.3,-23.4,2.1
C=C1C(=O)O[C@H]2[C@H]1[C@H](OC(=O)/C(C)=C\C)C[C@]1(CO1)[C@@H]1[C@H](OC(C)=O)C=C(C)[C@]21O,-16.9,5.4,-0.8,-13.8,0.6
CC(=NN1CCN(Cc2ccccc2Cl)CC1)c1ccc([N+](=O)[O-])cc1,nt,nt,nt,38.5*,nt
